Measurements as given in PubChem BioAssay AID1053127 (Broad Institute, 2014).
Results with a measured potency or affinity are listed apart.

experiment: YAP1 overexpression rescue of CTGF inhibition – DLD1 cells, RT-qPCR, cherry-pick, mechanism study for YAP1 pathway inhibitor project, dose response (AID 1053127); conditions: DLD1 YAP1-overexpressing, CTGF mRNA qPCR, 24 h; series mostly up to 26 µM; CTGF fold change (delta-delta-Ct), lower = inhibition: at the top concentration;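 active = compounds whose fitted curve of lowered CTGF expression reaches half effect within a set concentration limit; inconclusive = flat moderate drop in CTGF, or unreliable curve fit; inactive = the rest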

CTGF fold change (delta-delta-Ct), lower = inhibition, inactive:
C[C@@H]1CN([C@@H](C)CO)C(=O)c2cc(NC(=O)Nc3ccccc3)ccc2O[C@@H](C)CCCCO[C@@H]1CN(C)C(=O)Nc1ccccc1 1.02 unspecified
CO[C@@H](CN(C)S(=O)(=O)c1ccc(C)cc1)[C@@H](C)CN([C@H](C)CO)S(=O)(=O)c1cccc(Cl)c1 0.886 unspecified
C[C@H](O)C#Cc1ccc([C@H]2[C@@H](CO)N3CCCCN(C(=O)c4ccc5c(c4)OCO5)C[C@@H]23)cc1 0.952 unspecified [at 23.5 µM]
C[C@@H]1CN([C@@H](C)CO)C(=O)c2ccccc2-c2ccccc2CO[C@H]1CN(C)C(=O)Nc1ccc(-c2ccccc2)cc1 0.561 unspecified
CO[C@H]1CN(C)C(=O)c2cc(NC(=O)Nc3ccccc3F)ccc2OC[C@H](C)N(CCC(F)(F)F)C[C@@H]1C 1.03 unspecified
N#Cc1cccc(-c2ccc3c(c2)[C@@H]2[C@@H](CCN2S(=O)(=O)c2ccc(F)cc2)[C@H](CO)N3)c1 1.06 unspecified
C[C@@H]1CN([C@@H](C)CO)C(=O)c2cc(C#Cc3ccccc3)cnc2O[C@@H]1CN(C)C(=O)c1ccccc1 1.05 unspecified
CCC(=O)N1Cc2cc(C(=O)NCc3cccc(F)c3)nc(-c3cccc(C4=CCCC4)c3)c2[C@H]1CCO 1 unspecified
C[C@@H]1CN([C@H](C)CO)S(=O)(=O)c2ccc(C#Cc3cccc(F)c3)cc2O[C@@H]1CN(C)S(=O)(=O)c1cn(C)cn1 0.498 unspecified
O=C(Nc1cccc(F)c1)N1CCCCN2[C@H](C1)[C@H](c1ccc(C#Cc3cccnc3)cc1)[C@@H]2CO 0.942 unspecified
COCC(=O)N1CC(=O)N2[C@H](CO)[C@@H](c3ccc(C#CC4CC4)cc3)[C@H]2C1 0.911 unspecified
